According to paper PMC12136788:
Positions count from the first letter of the chain named. The full ranking holds about 5,800 sequences; the median of “enrichment r” is about 0.54, and the highest 2% start at about 16. Only a selection was taken, and the highest values are over-represented in it overall.

B1: chr6:98868534:98874277:-|three_prime_utr|ENSG00000112234|control|control|control (ssRNA)
RNA: GGGAGUUCUACAGUCCGACGAUCAUUAAAAUUAAUGUGCUUUGUUGGGGUUUAAUUUUGGGAUUGGUUUUGGGUUUUGUUUUUAGUUGUUUUAAUGGUAAGAAUUAAGACAUUUGUAGAUUUUAAAGAAAAAUAUGAAAUUGUCAACAGAGGAUUGAGCAUCA
B2: chr9:83661418:83661519:-|3pUTR|ENSG00000135018|msi1|total|mutant (ssRNA)
RNA: GGGAGUUCUACAGUCCGACGAUCUACCGUUGGGUGACCAGAUUUUGUCCUGCAUCUGUCCAGUUUAUUUGCUUUUUAAACAUCCGCCUAUGGCCGUAAUUUAUGCCGAAUAAAAGCAUUAAAAAGAAGCAAAUCAUUUGCACUCAACAGAGGAUUGAGCAUCA
B3: chr11:74334375:74334476:-|3pUTR|ENSG00000165434|msi1|FALSE|unique (ssRNA)
RNA: GGGAGUUCUACAGUCCGACGAUCUUUUUGUUUUAUUUUUAAAAUGUGUAAAACAUCUUUUGUUUUAUAUGCUUUUAAGAAUGUAGAUUGUAAUUUAGGAAAUGGCAUAUAUUCUGCAAAGUGGUAUAAUGUUGUAUAUAUGAACAACAGAGGAUUGAGCAUCA
B4: chr5:132541444:132541810:-|three_prime_utr|ENSG00000113525|control|control|control (ssRNA)
RNA: GGGAGUUCUACAGUCCGACGAUCAAAUUGAUAUACUUUUUUCUUAUUUAACUUAACAUUCUGUAAAAUGUCUGUUAACUUAAUAGUAUUUAUGAAAUGGUUAAGAAUUUGGUAAAUUAGUAUUUAUUUAAUGUUAUGUUGUGUCAACAGAGGAUUGAGCAUCA
B5: chr8:25429562:25429664:-|3pUTR|ENSG00000104756|unk|FALSE|unique (ssRNA)
RNA: GGGAGUUCUACAGUCCGACGAUCAGAAAAGCACUCAUUUAAUAGAUGUAGGGAAACUAGAUAUUGCUGCCUUUUGAAUGGGGUAGGGGGGUUUACCUGGUUUUAUGACCAGGCAUAGUAUCUAUUAUAUUUGCUUUUAAAUAGCAACAGAGGAUUGAGCAUCA
B6: chr9:83661418:83661519:-|3pUTR|ENSG00000135018|msi1|FALSE|unique (ssRNA)
RNA: B2 RNA with C26U, C27A, C83U, C84A, C93U, C94A, C105U, C106A

target: MSI1 full-length (mouse, UniProt Q61474 1-362); assay: nsRBNS (natural sequence RNA bind-n-seq); RBNS binding buffer (assumed for nsRBNS): 25 mM Tris pH 7.5, 150 mM KCl, 3 mM MgCl2, 0.01% Triton X-100, 500 ug/ml BSA, 20 U/ml SUPERase-In, 4 C; UNK is unkempt and MSI1 is Musashi-1; names of the RNAs are library labels; protein concentration not given here; high values mean tight binding
Sequence (Q61474 whole entry): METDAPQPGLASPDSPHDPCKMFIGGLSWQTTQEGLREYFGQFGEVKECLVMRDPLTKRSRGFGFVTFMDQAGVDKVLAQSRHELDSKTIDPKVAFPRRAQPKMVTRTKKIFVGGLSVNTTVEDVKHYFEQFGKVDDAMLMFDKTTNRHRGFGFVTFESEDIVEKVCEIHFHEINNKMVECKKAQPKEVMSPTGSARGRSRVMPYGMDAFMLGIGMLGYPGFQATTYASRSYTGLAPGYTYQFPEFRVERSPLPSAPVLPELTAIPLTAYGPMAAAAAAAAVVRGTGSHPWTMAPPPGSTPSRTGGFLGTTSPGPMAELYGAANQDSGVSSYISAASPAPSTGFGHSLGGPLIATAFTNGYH

In order of rising binding signal:
1. B2  0.203 enrichment R
2. B5  2.16 enrichment R
3. B4  2.88 enrichment R
4. B3  3.15 enrichment R
5. B1  21.9 enrichment R
6. B6  26.4 enrichment R
